Reference: PubChem BioAssay (EPA / NIEHS)
Some structures have more than one record in an assay (separate samples or runs), and their calls can disagree. The source made the active and inactive calls. How the source made its calls: active means hit-call score of the fitted dose curve at least 0.9, where 1 is the maximum; inactive means score below 0.9.

Assays:
[1] = BSK_3C_TissueFactor: BioMAP Diversity Plus: 3C Assay for Tissue Factor Biomarker Activity (AID 2282997); settings: BioMAP 3C HUVEC, tissue factor biomarker readout; actives raise or lower the signal
How it was run: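 ELISA read-out of Tissue Factor levels on human umbilical vein endothelium collected 24 h after chemical dosing. Gain or loss of signal was fitted relative to DMSO.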

[2] = BSK_3C_uPAR: BioMAP Diversity Plus: 3C Assay for Urokinase-type plasminogen activator receptor (uPAR) Biomarker Activity (AID 2282998); settings: BioMAP 3C HUVEC, uPAR biomarker ELISA; actives raise or lower the signal
How it was run: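 In this endothelial cell-based assay, human umbilical vein primary cells were treated with chemicals and harvested at 24 h. uPAR was quantified using ELISA, with gains or losses fitted relative to DMSO controls.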

[3] = BSK_3C_VCAM1: BioMAP Diversity Plus: 3C Assay for Vascular cell adhesion molecule 1 (VCAM1) Biomarker Activity (AID 2282999); settings: BioMAP 3C HUVEC, VCAM1 ELISA, cytokine-stimulated; actives raise or lower the signal
How it was run: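 Human umbilical vein endothelial cells (3C system), biomarker read by ELISA 24 h after dosing; bidirectional fit against DMSO baseline. Cytotoxicity tracked by SRB total-protein staining in parallel cultures at biomarker time.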

[4] = BSK_4H_Eotaxin3: BioMAP Diversity Plus: 4H Assay for Eotaxin 3 Biomarker Activity (AID 2283000); settings: primary human endothelial cells (HUVEC); actives raise or lower the signal;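 further: CCL26 protein level quantified by ELISA in parallel with SRB cytotoxicity check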
How it was run: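 Chemicals were added to human umbilical vein endothelium cultures, and Eotaxin-3 was quantified by ELISA at 24 h. Values were derived by bidirectional fitting with DMSO serving as negative control and activity baseline.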

[5] = read-out: Intercellular Adhesion Molecule 1 (ICAM1), ICAM1 (gene 3383); experiment: BSK_3C_ICAM1: BioMAP Diversity Plus: 3C Assay for Intercellular Adhesion Molecule 1 (ICAM1) Biomarker Activity (AID 2283003); settings: primary human endothelial cells (HUVEC); actives raise or lower the signal
How it was run: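 HUVEC primary cells stimulated under 3C conditions; ICAM1 measured by ELISA 24 h after compound dosing. Curves fitted bidirectionally against the DMSO baseline. Overt cytotoxicity checked by SRB staining of parallel cultures.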

[6] = BSK_3C_Proliferation: Cell Proliferation Assessment in the BioMAP Diversity Plus: 3C Assay (AID 2283006); settings: primary human endothelial cells (HUVEC)
How it was run: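 Subconfluent HUVEC (3C system) cultured with chemical; relative cell number read at 48 h by sulforhodamine B total-protein staining (0.1% SRB after 10% TCA fixation, 560 nm). Bidirectional fit relative to DMSO.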

[7] = read-out: E-selectin (Homo sapiens) (UniProt P16581); experiment: BSK_3C_Eselectin: BioMAP Diversity Plus: 3C Assay for Eselectin Biomarker Activity (AID 2283015); settings: primary human endothelial cells (HUVEC); actives raise or lower the signal;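 further: cell surface E-selectin protein quantified by ELISA 24 h after dosing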
How it was run: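 ELISA read-out of E-selectin on endothelial monolayers after 24 h chemical treatment. Human umbilical vein primary cells served as the system, with DMSO defining baseline activity for bidirectional fitting.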

[8] = read-out: Interleukin-1 alpha (IL1a), IL1A (gene 3552); experiment: BSK_BE3C_IL1a: BioMAP Diversity Plus: BE3C Assay for Interleukin-1 alpha (IL1a) Biomarker Activity (AID 2283016); settings: primary human bronchial epithelial cells; actives raise or lower the signal
How it was run: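 Human primary bronchial epithelial cells, 24 h chemical exposure; IL-1a quantified by ELISA, fitted bidirectionally against DMSO. Cytotoxicity assessed in parallel by SRB total-protein staining at the time of measurement.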

[9] = read-out: Monocyte Chemoattractant Protein-1 (MCP1), CCL2 (gene 6347); experiment: BSK_3C_MCP1: BioMAP Diversity Plus: 3C Assay for Monocyte Chemoattractant Protein-1 (MCP1) Biomarker Activity (AID 2283017); settings: primary human endothelial cells (HUVEC); actives raise or lower the signal
How it was run: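 ELISA read-out of MCP-1 from human umbilical vein endothelial cell cultures harvested 24 h post-dosing. Gain or loss of signal was fitted relative to DMSO.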

[10] = read-out: Interleukin-8 (IL8), CXCL8 (gene 3576); experiment: BSK_3C_IL8: BioMAP Diversity Plus: 3C Assay for Interleukin-8 (IL8) Biomarker Activity (AID 2283020); settings: primary human endothelial cells (HUVEC); actives raise or lower the signal
How it was run: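 Primary human umbilical vein endothelial cells were dosed for 24 h. IL-8 was quantified by ELISA and fitted bidirectionally against DMSO. Cytotoxicity was assessed in parallel cultures by SRB staining at 560 nm.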

[11] = read-out: Monokine induced gamma interferon (MIG), CXCL9 (gene 4283); experiment: BSK_3C_MIG: BioMAP Diversity Plus: 3C Assay for Monokine induced gamma interferon (MIG) Biomarker Activity (AID 2283021); settings: primary human endothelial cells (HUVEC); actives raise or lower the signal
How it was run: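 HUVEC primary endothelial cultures dosed with chemical; MIG quantified by ELISA at 24 h. Data fitted bidirectionally against DMSO control, with parallel SRB total-protein staining for cytotoxicity.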

[12] = BSK_3C_SRB: Viability Assessment in the BioMAP Diversity Plus: 3C Assay (AID 2283023); settings: primary human endothelial cells (HUVEC);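 further: fitted both ways against DMSO so a hit may be signal rise or drop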
How it was run: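 Absorbance at 560 nm of sulforhodamine B-stained (0.1%) total protein served as a cytotoxicity readout in human umbilical vein endothelial cells, 24 h after chemical treatment. Signal was fitted bidirectionally relative to DMSO.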

[13] = read-out: Matrix Metallopeptidase 1 (MMP1), MMP1 (gene 4312); experiment: BSK_BE3C_MMP1: BioMAP Diversity Plus: BE3C Assay for Matrix Metallopeptidase 1 (MMP1) Biomarker Activity (AID 2283024); settings: primary human bronchial epithelial cells; actives raise or lower the signal
How it was run: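 Human primary bronchial epithelial cells (BE3C system) dosed for 24 h; MMP-1 quantified by ELISA. Bidirectional fit against DMSO; cytotoxicity tracked in parallel cultures by SRB total-protein staining.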

[14] = BSK_4H_SRB: Viability Assessment in the BioMAP Diversity Plus: 4H Assay (AID 2283027); settings: primary human endothelial cells (HUVEC)
How it was run: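 Human umbilical vein endothelial cells, 24 h after chemical dosing; total protein measured by 0.1% sulforhodamine B staining after 10% TCA fixation, read at 560 nm. Bidirectional fitting against DMSO.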

[15] = BSK_BE3C_SRB: Viability Assessment in the BioMAP Diversity Plus: BE3C Assay (AID 2283028); settings: primary human bronchial epithelial cells
How it was run: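 Cells (human bronchial epithelial, primary) are treated with chemicals, and after 24 h the parallel cultures are fixed in 10% TCA. These are then stained with 0.1% SRB and read at 560 nm. Gain or loss of signal is fitted relative to DMSO.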

[16] = read-out: Urokinase-type plasminogen activator receptor (uPAR), PLAUR (gene 5329); experiment: BSK_4H_uPAR: BioMAP Diversity Plus: 4H Assay for Urokinase-type plasminogen activator receptor (uPAR) Biomarker Activity (AID 2283030); settings: primary human endothelial cells (HUVEC); actives raise or lower the signal
How it was run: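 Cell-surface uPAR ELISA signal, measured 24 h after dosing human umbilical vein endothelial cells, was analyzed with bidirectional fitting relative to DMSO. Parallel SRB staining of total protein tracked overt cytotoxicity.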

[17] = read-out: Vascular endothelial growth factor receptor 2 (Homo sapiens) (UniProt P35968); experiment: BSK_4H_VEGFRII: BioMAP Diversity Plus: 4H Assay for Vascular endothelial growth factor receptor 2 (VEGFR2) Biomarker Activity (AID 2283031); settings: primary human endothelial cells (HUVEC); actives raise or lower the signal;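 on AC50: cell-surface VEGFR2 protein level quantified by ELISA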
How it was run: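 ELISA read-out of VEGFRII in primary human umbilical vein endothelium, taken 24 h after chemical treatment. Responses are expressed relative to DMSO, with bidirectional fitting.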

[18] = read-out: Human Leukocyte Antigen - DR isotype (HLADR), HLA-DRA (gene 3122); experiment: BSK_BE3C_HLADR: BioMAP Diversity Plus: BE3C Assay for Human Leukocyte Antigen - DR isotype (HLADR) Biomarker Activity (AID 2283032); settings: primary human bronchial epithelial cells; actives raise or lower the signal
How it was run: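 Human primary bronchial epithelial cells (BE3C system) exposed to compound for 24 hours; cell-surface HLA-DR measured by ELISA, fitted bidirectionally relative to DMSO. Total protein by SRB in parallel cultures tracked cytotoxicity.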

[19] = read-out: Vascular cell adhesion molecule 1 (VCAM1), VCAM1 (gene 7412); experiment: BSK_4H_VCAM1: BioMAP Diversity Plus: 4H Assay for Vascular cell adhesion molecule 1 (VCAM1) Biomarker Activity (AID 2283033); settings: primary human endothelial cells (HUVEC); actives raise or lower the signal
How it was run: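 Primary human umbilical vein endothelial cells, 4H stimulation system, treated for 24 h; cell-surface VCAM-1 quantified by ELISA. Bidirectional fitting against DMSO; cytotoxicity tracked by SRB total-protein staining in parallel cultures.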

[20] = read-out: Interferon-gamma inducible Protein 10 (IP10), CXCL10 (gene 3627); experiment: BSK_BE3C_IP10: BioMAP Diversity Plus: BE3C Assay for Interferon-gamma inducible Protein 10 (IP10) Biomarker Activity (AID 2283034); settings: primary human bronchial epithelial cells; actives raise or lower the signal
How it was run: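 Primary human bronchial epithelial cells, with IP-10 measured by ELISA 24 hours after chemical dosing. Bidirectional fit against DMSO; cytotoxicity checked by SRB total protein staining in parallel cultures.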

[21] = read-out: Monokine induced gamma interferon (MIG), CXCL9 (gene 4283); experiment: BSK_BE3C_MIG: BioMAP Diversity Plus: BE3C Assay for Monokine induced gamma interferon (MIG) Biomarker Activity (AID 2283035); settings: primary human bronchial epithelial cells; actives raise or lower the signal;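 further: MIG protein measured by ELISA in BE3C cultures after 24 h of dosing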
How it was run: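 Primary human bronchial epithelial cells treated for 24 h; MIG levels measured by ELISA, fitted bidirectionally versus DMSO. Parallel SRB total-protein staining assessed cytotoxicity.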

[22] = read-out: Plasminogen activator inhibitor-1 (PAI1), SERPINE1 (gene 5054); experiment: BSK_BE3C_PAI1: BioMAP Diversity Plus: BE3C Assay for Plasminogen activator inhibitor-1 (PAI1) Biomarker Activity (AID 2283037); settings: primary human bronchial epithelial cells; actives raise or lower the signal
How it was run: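 Primary human bronchial epithelial cells (BE3C system) exposed 24 h; PAI-1 quantified by ELISA. Parallel sulforhodamine B staining of total protein flags cytotoxicity. Bidirectional fit versus DMSO.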

[23] = read-out: Urokinase-type plasminogen activator receptor (uPAR), PLAUR (gene 5329); experiment: BSK_BE3C_uPAR: BioMAP Diversity Plus: BE3C Assay for Urokinase-type plasminogen activator receptor (uPAR) Biomarker Activity (AID 2283039); settings: primary human bronchial epithelial cells; actives raise or lower the signal;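 further: cells exposed to compound for one day before measurement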
How it was run: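 Primary human bronchial epithelial cells dosed for 24 h; uPAR quantified by ELISA with bidirectional fitting against DMSO. Overt cytotoxicity assessed in parallel cultures by SRB total-protein staining (0.1% SRB, 560 nm).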

[24] = read-out: Interleukin-6 (IL6), IL6 (gene 3569); experiment: BSK_CASM3C_IL6: BioMAP Diversity Plus: CASM3C Assay for Interleukin-6 (IL6) Biomarker Activity for (AID 2283040); settings: primary human coronary artery smooth muscle cells; actives raise or lower the signal
[25] = read-out: Tissue plasminogen activator (tPA), PLAT (gene 5327); experiment: BSK_BE3C_tPA: BioMAP Diversity Plus: BE3C Assay for Tissue plasminogen activator (tPA) Biomarker Activity (AID 2283041); settings: primary human bronchial epithelial cells; actives raise or lower the signal;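 further: tPA level quantified by ELISA one day after compound addition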
How it was run: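 Primary human bronchial epithelial cells in the BE3C system, exposed to compound for 24 h. tPA was quantified by ELISA; DMSO served as baseline, with gain or loss of signal fitted. Cytotoxicity checked in parallel cultures by SRB total-protein staining.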

[26] = read-out: Interleukin-8 (IL8), CXCL8 (gene 3576); experiment: BSK_CASM3C_IL8: BioMAP Diversity Plus: CASM3C Assay for Interleukin-8 (IL8) Biomarker Activity (AID 2283042); settings: primary human coronary artery smooth muscle cells; actives raise or lower the signal;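 further: IL-8 protein level quantified by ELISA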

Chain of E-selectin (Homo sapiens) (P16581 whole entry, looked up): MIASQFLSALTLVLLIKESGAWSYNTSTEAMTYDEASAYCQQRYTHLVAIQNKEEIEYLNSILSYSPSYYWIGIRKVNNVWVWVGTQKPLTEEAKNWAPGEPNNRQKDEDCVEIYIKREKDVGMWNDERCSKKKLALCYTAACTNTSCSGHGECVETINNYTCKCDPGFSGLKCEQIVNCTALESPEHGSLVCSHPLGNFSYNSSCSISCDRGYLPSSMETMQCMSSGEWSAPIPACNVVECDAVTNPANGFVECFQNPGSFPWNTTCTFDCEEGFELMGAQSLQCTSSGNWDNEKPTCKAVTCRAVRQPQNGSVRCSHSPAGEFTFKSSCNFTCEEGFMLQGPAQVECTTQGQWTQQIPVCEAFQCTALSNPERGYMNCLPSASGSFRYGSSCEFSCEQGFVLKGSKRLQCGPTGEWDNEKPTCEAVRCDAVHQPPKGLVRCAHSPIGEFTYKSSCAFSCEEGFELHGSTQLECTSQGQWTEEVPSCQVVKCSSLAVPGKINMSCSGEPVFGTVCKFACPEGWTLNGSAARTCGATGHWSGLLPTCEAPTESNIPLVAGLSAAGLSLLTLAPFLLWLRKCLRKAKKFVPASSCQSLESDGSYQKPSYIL

For `CCCC[N+](CCCC)(CCCC)CCCC`, the outcome [1] was “inactive”, the outcome [2] was “inactive” and the outcome [3] was “inactive”. For the same compound, the outcome [4] was “inactive”, the outcome [5] was “inactive” and the outcome [6] was “inactive”. The outcome [7] was “inactive”, the outcome [8] was “inactive” and the outcome [9] was “inactive”. The outcome [10] was “inactive”, the outcome [11] was “inactive” and the outcome [12] was “inactive”. For the same compound, the AC50 [13] was 3.97 µM (active), the outcome [13] was “inactive” and the outcome [14] was “inactive”. For the same compound, the outcome [15] was “inactive”, the outcome [16] was “inactive” and the AC50 [17] was 2.14 µM (active). For the same compound, the outcome [17] was “inactive”, the outcome [18] was “inactive” and the outcome [19] was “inactive”. The outcome [20] was “inactive”, the outcome [21] was “inactive” and the outcome [22] was “inactive”. For the same compound, the outcome [23] was “inactive”, the outcome [24] was “inactive” and the outcome [25] was “inactive”. The outcome [26] was “inactive”.
